Screen size: about 2,400 compounds; about 40 (2%) were called active. Roughly 1% stayed inconclusive and do not appear here. This is one part of a sample in which actives are shown more often than they occur.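 Rule for the calls: active = inhibition at or above 60%; inconclusive = inhibition from 0% up to below 60%; inactive = no inhibition observed.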
Assay: qHTS Assay for Small Molecule Inhibitors of Mitochondrial Division or Activators of Mitochondrial Fusion: Hit Validation in Malachite Green Assay;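 for inhibition: plate controls were DMSO wells with GTPase for no effect and protein-free buffer wells for full effect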
Conditions: purified GTPase, malachite green phosphate release, A650; active compounds read high
From the text: The budding yeast S. cerevisiae is a powerful system to study mitochondrial fusion. Unlike other organisms, yeast cells without functional mitochondrial DNA (mtDNA) can be propagated and studied as long as they maintain a mitochondrial compartment and are provided with a fermentable carbon source. When mitochondrial fusion is blocked in yeast, mitochondrial tubules rapidly fragment and division continues unopposed. Under conditions where fusion is compromised in mammalian cells, nearly identical changes in mitochondrial structure have been observed. Thus, these findings indicate that steady state mitochondrial structure in cells is a characteristic and specific indicator of fusion activity. Mounting evidence has pointed to a connection between mitochondrial dynamics and apoptosis in mammalian cells. These studies indicate that in mammalian cells mitochondrial dynamics are more integrated into cellular processes than in yeast cells and have evolved not only to distribute the organelle but also to aid in the regulation of cellular homeostasis. Mitochondrial fusion proteins attenuate apoptosis by inhibiting the release of cytochrome c from mitochondria, in part by controlling cristae structures. Thus, small molecules that inhibit mitochondrial fusion may promote apoptosis and potentially act as novel chemotherapeutics and stimulation of apoptosis has become an attractive target of anti-cancer therapies. To identify inhibitors of mitochondrial division, we exploit the growth phenotypes of mitochondrial fusion-defective mutants. The temperature sensitive fusion alleles, such as fzo1-1 and mgm1-5, cause mitochondrial membranes to fragment in cells under non-permissive conditions and cells lose mtDNA, and are unable to grow in the presence of non-fermentable carbon source glycerol. Inhibiting mitochondrial division rescues growth. The hits were tested by the assay provider in a malachite green assay. NIH Chemical Genomics Center [NCGC] NIH Molecular Libraries Probe Production Centers Network [MLPCN] MLPCN Grant: MH081279 Assay Submitter (PI): Jodi M. Nunnari
Malachite Green Reagent Malachite Green carbinol base- Aldrich 229105 Ammonium molybdate - Sigma A7302 For 100 mL Malachite Green reagent in 1N HCl 16 mL conc. HCL + 32 mL H20 = 48 mL 4N HCl 34 mg malachite green base into 40 mL 1N HCl (10 mL 4N HCl + 30 mL H20) 1 g ammonium molybdate in 15 mL 4N HCl Mix Solutions together. Bring up to […] with H2O. Filter using a 0.2 um tissue culture filter unit (has plastic bottle attached) store at 4 masculine C. (Avoid Glassware/Plastics washed in detergent. Mix solutions in 50 mL conical vials.) For 20 uL reaction volume 1.0 uL Test Drug or DMSO: Added first to each well […]: 25 mM Hepes/Pipes pH 7.0 (H/P) 2.0 uL: 50 mM MgCl2 (final 5mM) 2.32 uL: 1 M NaCl (with contributing protein salt, Final = 150mM) 13.4 uL per reaction. Can be mixed in larger volume (Mini Master Mix) 1.6 uL: Protein 7.5 uM or Protein Freezing Buffer. (Final = 0.6uM) After Protein Added to mini Master Mix, 15ul Total Master Mix added to each well with drug. 4 uL: 500 uM GTP (Final = 100uM), Dilute with 25 mM H/P, store on ice. 20 uL Total Volume Make Master Mix: (Calculate desired reactions and add a few for multi-channel pipetting volume). Multiply the number of desired reactions by 13.4 uL for total Mini Master volume. Multiply the number of desired reactions by 1.6 uL for total Protein volume. Mix, and keep on ice until added to wells. Add 15 uL of Master Mix to each reaction well, incubate with drug for 10 min. For Positive (No Drug) controls add 15 uL Master Mix to wells with only 1 uL DMSO. Make PFB (Protein Freezing Buffer) (no Protein) Master Mix. Multiply the number of desired reactions by 13.4 uL for total Mini Master volume. Multiply the number of desired reactions by 1.6 uL for total PFB volume. Mix, and keep on ice until added to wells Add 10 uL of PFBMaster Mix to each Phosphate Standards well, and 15 uL to each negative control well with DMSO. […]

inhibition, active:
O=C(Nc1nnc(-c2ccco2)o1)c1ccc2ccccc2c1 60.5%
Oc1c(Cl)cc(Cl)c2cccnc12 86%
CCCCc1c(C)nc2ccccc2c1SCCC#N 73.5%
CCCc1c(C)nc2ccccc2c1SCCC#N 84.5%
CC(C)(C)c1ccc2c(c1)OC(C(=O)N/N=C\c1ccccn1)CO2 (stereo not drawn) 66%
CCOC(=O)c1c(NC(=O)c2ccccc2Cl)sc2c1CCc1ccccc1-2 102%

inhibition, inactive:
Cc1nc(CS(=O)(=O)c2ccccc2)cc(Sc2ccc(Cl)cc2Cl)n1
CC(=O)Nc1cccc(C(=O)/C=C/c2ccc(Br)cc2)c1
O=C(/C=C/c1ccc(Cl)cc1)N(c1ccccn1)C1CCCCC1
CCCCN(CC)c1nc(-c2ccncc2)nc2ccccc12
CCN(CC(=O)Nc1cc(S(=O)(=O)N2CCCCC2)ccc1Cl)Cc1ccccc1
O=C(CCCN1C(=O)/C(=C/c2ccccc2)SC1=S)Nc1ccccc1O
CCOc1ccc2nc(NC(=O)Nc3cccs3)sc2c1
O=C(Nc1nc(-c2ccncc2)cs1)C1c2ccccc2Oc2ccccc21
C=CCc1cc2c(oc(=O)c3ccccc32)c(C)c1O
Cc1ccc(N=C2NC(=O)/C(=C\c3ccsc3)S2)c(C)c1
CC(CCc1ccccc1)NC(=O)/C=C/c1ccc(F)cc1 (stereo not drawn)
O=[N+]([O-])c1ccc(S(=O)(=O)N2CCN(C3CCN(Cc4ccccc4)CC3)CC2)cc1
O=C(Nc1cccc(-c2nc3ccccc3s2)c1)c1cccs1
COc1cc(/C=C2\SC(N3CCCCC3)=NC2=O)cc(OC)c1OC
CCOc1ccc(C(=O)Nc2c(C(N)=O)oc3ccccc23)cc1
Cc1cccc(-c2nc(CS(=O)CC(=O)NC(C)CCc3ccccc3)c(C)o2)c1 (stereo not drawn)
Cc1ccccc1N=C(NOCc1ccccc1)c1nonc1N
C=CCc1c(C)nc(-c2ccccc2)nc1Nc1ccc(O)cc1
C=CCN(c1ccccc1)S(=O)(=O)c1ccc2c(c1)NC(=O)C(C)S2 (stereo not drawn)
CN(C)c1cccc(NC(=O)c2ccco2)c1
COc1cccc(C2=CC(=O)C[C@H](c3ccc(Cl)cc3)C2)c1
COc1ccc(Br)cc1/C=C/C(=O)Nc1ccc(C)cc1
Cc1cc(=O)oc2c(C(=O)/C=C\c3cccs3)c(O)ccc12
COc1ccc(C(=O)NC2(C(F)(F)F)NC(=O)N(CCCc3ccccc3)C2=O)c(OC)c1OC (stereo not drawn)
N#Cc1ccc(-c2ccccc2)nc1SCC(=O)c1cc2ccccc2oc1=O
O=C(COc1cc2oc(=O)cc(-c3ccccc3)c2cc1Cl)NCc1ccccn1
c1ccc(NCc2nc3ccccc3n2CCOc2ccccc2)cc1
Cc1ccc(SCCNS(=O)(=O)c2ccc3c(c2)OCCO3)cc1
COc1ccc(S(=O)(=O)N(C(=O)c2ccncc2)c2ccc3oc4c(c3c2)CCCC4)cc1
Nc1c(-c2ccccc2)c(CSc2nc3ccccc3[nH]2)nn1-c1ccc(Cl)cc1
Cc1ccc(NCc2n[nH]c(=S)n2-c2cccc(Cl)c2)cc1
Cc1sc(NC(=O)c2ccco2)nc1-c1ccccc1
CCOc1ccc(CN(C(=O)c2cc3ccccc3oc2=O)C2CC2)cc1
O=[N+]([O-])c1ccccc1SN(Cc1ccccc1)c1ccccn1
O=C(c1cn(-c2ccccc2)nc1-c1cccs1)N1CCN(c2ccccn2)CC1
Cc1cc(Cl)cc(Cl)c1OCCOc1cccc2cccnc12
COc1cccc(COc2ccc3ccc(=O)oc3c2)c1
CCc1nnc(NC(=O)C2c3ccccc3Oc3ccccc32)s1
C[C@@]12C(=O)N(Cc3ccccc3)CC(=O)N1[C@H]1c3cc(Cl)ccc3OC[C@@H]1[C@@H]2c1ccccc1
O=c1oc2cc(O)c(Cl)cc2c2ccccc12
O=C(Nc1ccc(Cl)cc1C(=O)Nc1ccccn1)c1ccco1
COc1cc(OC)cc(-c2c(-c3cccs3)c3cc(-c4ccn[nH]4)ccc3n2C)c1
CC(Oc1cccc(Cl)c1)C(=O)Nc1cc(Cl)ccc1N1CCOCC1 (stereo not drawn)
Cc1ccc(C)c(N2CCN(C(=O)CCCn3c(=O)c4cccn4c4cccnc43)CC2)c1
Cc1occc1C(=O)NC1CCCCCCC1
CCCCCCSc1ccc([C@@H]2[C@@H]3C(=O)N(C)C(=O)[C@@H]3[C@]3(C(=O)OC)CCCCN23)cc1OC
COc1ccc(-c2ccc(-c3nc4ccc(C)cn4c3NC3CCCCC3)cc2OC)cc1

Source: PubChem BioAssay AID602289 (National Center for Advancing Translational Sciences (NCATS), 2012)
